Some test systems named below: SR leukemia; OVCAR-8 ovarian; OVCAR-5 ovarian; OVCAR-4 ovarian; SK-OV-3 ovarian; IGROV1 ovarian; OVCAR-3 ovarian; HS 578T breast; NCI/ADR-RES ovarian; T-47D breast; MDA-MB-435 melanoma; SW-620 colon; MCF7 breast; HCT-116 colon; KM12 colon; RPMI-8226 leukemia; BT-549 breast; HCC-2998 colon.
Assay in all cases: NCI-60 one-dose screen, 48 h (100 = growth as untreated, 0 = no growth, -100 = all killed)
What all share (conditions): 10 µM unless noted

The results in this text go back to PubChem BioAssay (NCI).

Molecules are shown by their SMILES. Where “and” joins values, the source holds several entries; their conditions need not be identical. Equal entries are not always repeated. This is part of a sample that, as a whole, favours compounds with a hit. Of some 83,000 tested, about 20% had one in any assay.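 The test compound was applied at a single concentration to cells in 96-well plates for 48 hours, and percent growth was recorded.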 Calls of active or inactive are those of the source. The calls were made as follows: active = growth percent below 10; inactive = the rest.

As for `O=C(Nc1ccc(Cl)cc1)c1cc2ccccc2cc1O`, the growth in the experiment with SR leukemia is 15.8% (inactive) and -13.9% (active); in the experiment on OVCAR-8 ovarian, 26.1% (inactive) and -5.89% (active); in the experiment with OVCAR-5 ovarian, 78.8% (inactive) and 42.7% (inactive); with OVCAR-4 ovarian, 34.5% (inactive) and 20.9% (inactive); with SK-OV-3 ovarian, 18.9% (inactive); with IGROV1 ovarian it was 23.3% (inactive) and 21.8% (inactive). The growth with OVCAR-3 ovarian was 14.4% (inactive) and 5.62% (active); in the experiment with HS 578T breast, 15.8% (inactive) and 4.92% (active); in the experiment on NCI/ADR-RES ovarian, 12.5% (inactive) and 6.49% (active); in the experiment on T-47D breast it was 15.9% (inactive) and 15.4% (inactive); in the experiment with MDA-MB-435 melanoma, 39.2% (inactive) and 25.9% (inactive); with SW-620 colon it was 13.3% (inactive) and 5.94% (active). Also, the growth with MCF7 breast was 12% (inactive) and -0.605% (active); with HCT-116 colon, 18.9% (inactive) and -44.3% (active); in the experiment on KM12 colon, 8.59% (active) and 2.94% (active).

Turning to `CC(C)Cc1ccc(C(C)C(=O)NCc2ccc(Cn3c(=O)sn(CCCI)c3=O)cc2)cc1` (stereo unspecified), the growth in the experiment on SR leukemia was 56.4% (inactive) and 2.84% (active); in the experiment on RPMI-8226 leukemia, 96.5% (inactive) and -19.8% (active); with OVCAR-8 ovarian, 96.3% (inactive) and -30.2% (active); in the experiment with OVCAR-4 ovarian, 84.9% (inactive) and -53.2% (active); with SK-OV-3 ovarian it was 70.9% (inactive); in the experiment on IGROV1 ovarian it was 88.2% (inactive) and -82.1% (active). The growth in the experiment on OVCAR-3 ovarian was 92.7% (inactive) and -86% (active); in the experiment with HS 578T breast, 92.1% (inactive) and -1.05% (active); in the experiment on NCI/ADR-RES ovarian it was 106% (inactive) and -18.5% (active); in the experiment on T-47D breast, -49.3% (active); with BT-549 breast, 89.9% (inactive) and -81.9% (active); in the experiment on SW-620 colon it was 66.5% (inactive) and -63.2% (active). Besides, the growth with MCF7 breast was 31.7% (inactive) and -61.4% (active); in the experiment on HCT-116 colon, 82% (inactive) and -72.9% (active); in the experiment on HCC-2998 colon it was 91.5% (inactive) and -69.2% (active); with KM12 colon, 99.2% (inactive) and -36.7% (active).

In the case of `COc1ccc2cc3[n+](cc2c1OC)CCc1cc2c(cc1-3)OCO2`, the growth in the experiment with SR leukemia is 50% (inactive) and 68.8% (inactive); in the experiment with RPMI-8226 leukemia, 60.4% (inactive) and 43.8% (inactive); in the experiment on OVCAR-8 ovarian it was 44.8% (inactive); in the experiment on OVCAR-4 ovarian, 47.8% (inactive) and 79.1% (inactive); with SK-OV-3 ovarian it was 88.1% (inactive) and 104% (inactive); in the experiment on IGROV1 ovarian, 84.4% (inactive) and 74.8% (inactive). Further, the growth in the experiment on OVCAR-3 ovarian was 55.4% (inactive) and 54.2% (inactive); in the experiment with HS 578T breast, 79.6% (inactive) and 73.5% (inactive); with NCI/ADR-RES ovarian, 99% (inactive) and 101% (inactive); with T-47D breast it was 38.2% (inactive) and 47.4% (inactive); in the experiment with MDA-MB-435 melanoma it was 59% (inactive) and 66.2% (inactive); with SW-620 colon, 79.3% (inactive) and 92.3% (inactive). In addition, the growth in the experiment on MCF7 breast was 61.9% (inactive) and 76.9% (inactive); in the experiment with HCT-116 colon, 68.5% (inactive) and 89.6% (inactive); with HCC-2998 colon, 56% (inactive) and 96.8% (inactive); in the experiment on KM12 colon it was 40.7% (inactive) and 30.1% (inactive).

`N/C(=N\N=C\c1ccc2c(c1)OCO2)N/N=C\c1ccc2c(c1)OCO2`: the growth in the experiment on SR leukemia was -8.73% (active); in the experiment with RPMI-8226 leukemia, 98.5% (inactive) and 67.3% (inactive); with OVCAR-8 ovarian, 102% (inactive) and 95% (inactive); in the experiment on SK-OV-3 ovarian, 118% (inactive) and 111% (inactive); in the experiment on IGROV1 ovarian, 112% (inactive) and 96.8% (inactive); in the experiment on OVCAR-3 ovarian, 126% (inactive) and 101% (inactive). The growth in the experiment on HS 578T breast was 115% (inactive) and 92.5% (inactive); with NCI/ADR-RES ovarian, 101% (inactive) and 82.6% (inactive); in the experiment with T-47D breast, 112% (inactive) and 107% (inactive); with MDA-MB-435 melanoma, 81.2% (inactive) and 65.5% (inactive); in the experiment with SW-620 colon it was 101% (inactive) and 75.2% (inactive); in the experiment with MCF7 breast it was 94% (inactive) and 56% (inactive). The growth is 97.6% (inactive) and 48.8% (inactive) with HCT-116 colon; 103% (inactive) and 86.1% (inactive) in the experiment with HCC-2998 colon; 93.5% (inactive) and 70.3% (inactive) with KM12 colon.

Take `Cn1c(=O)c2[nH]c(CCCCCCCCc3nc4ccccc4[nH]3)nc2n(C)c1=O`: the growth in the experiment with SR leukemia is 43.5% (inactive) and 45.4% (inactive); in the experiment on RPMI-8226 leukemia, 52.2% (inactive); in the experiment with OVCAR-8 ovarian it was 58.9% (inactive) and 69.2% (inactive); in the experiment with OVCAR-4 ovarian, 23.5% (inactive) and 50.2% (inactive); in the experiment on SK-OV-3 ovarian, 95.4% (inactive) and 94% (inactive); in the experiment on OVCAR-3 ovarian it was 88.1% (inactive) and 66.6% (inactive). Also, the growth was 109% (inactive) and 85.6% (inactive) in the experiment with HS 578T breast; 87.6% (inactive) and 94.4% (inactive) in the experiment on NCI/ADR-RES ovarian; 46.6% (inactive) and 44% (inactive) with T-47D breast; 46.1% (inactive) and 54.1% (inactive) in the experiment on BT-549 breast; 37% (inactive) and 52.2% (inactive) in the experiment with MDA-MB-435 melanoma; 91.7% (inactive) and 91.2% (inactive) in the experiment on SW-620 colon. The growth was 45.2% (inactive) and 50.7% (inactive) in the experiment on MCF7 breast; 40.9% (inactive) and 56% (inactive) with HCT-116 colon; 59.2% (inactive) and 86.5% (inactive) in the experiment with HCC-2998 colon; 83.6% (inactive) and 91.1% (inactive) in the experiment with KM12 colon.

As to `O=C1c2c(O)cc(O)cc2OC(c2ccc(O)c(O)c2)C1O` (stereo unspecified), the growth in the experiment on SR leukemia is 101% (inactive); in the experiment with OVCAR-8 ovarian it was 99.1% (inactive); in the experiment with OVCAR-5 ovarian, 104% (inactive); in the experiment on OVCAR-4 ovarian, 113% (inactive); in the experiment on SK-OV-3 ovarian it was 109% (inactive); in the experiment on IGROV1 ovarian, 126% (inactive). Besides, the growth in the experiment with OVCAR-3 ovarian is 123% (inactive); with HS 578T breast, 109% (inactive); in the experiment on T-47D breast it was 103% (inactive); in the experiment on MDA-MB-435 melanoma it was 111% (inactive); in the experiment on SW-620 colon it was 104% (inactive); in the experiment with MCF7 breast, 102% (inactive). Besides, the growth in the experiment on KM12 colon was 114% (inactive).
